Measurements from PubChem BioAssay (EPA / NIEHS).
Calls of active or inactive are those of the source. Rule for the calls: active = hit-call score of the fitted dose curve at least 0.9, where 1 is the maximum; inactive = score below 0.9.

What follows are compounds tested against Hepatocyte nuclear factor 6 (Homo sapiens) (UniProt Q9UBC0) (assay: ATG_HNF6_CIS: Attagene CIS-FACTORIAL HepG2 Assay for human Hepatocyte Nuclear Factor 6 (HNF6) (AID 2282952)). Details: HepG2 Attagene cis-factorial HNF6 reporter transcription; actives raise or lower the signal.
Chain of Hepatocyte nuclear factor 6 (Homo sapiens) (Q9UBC0 whole entry, looked up): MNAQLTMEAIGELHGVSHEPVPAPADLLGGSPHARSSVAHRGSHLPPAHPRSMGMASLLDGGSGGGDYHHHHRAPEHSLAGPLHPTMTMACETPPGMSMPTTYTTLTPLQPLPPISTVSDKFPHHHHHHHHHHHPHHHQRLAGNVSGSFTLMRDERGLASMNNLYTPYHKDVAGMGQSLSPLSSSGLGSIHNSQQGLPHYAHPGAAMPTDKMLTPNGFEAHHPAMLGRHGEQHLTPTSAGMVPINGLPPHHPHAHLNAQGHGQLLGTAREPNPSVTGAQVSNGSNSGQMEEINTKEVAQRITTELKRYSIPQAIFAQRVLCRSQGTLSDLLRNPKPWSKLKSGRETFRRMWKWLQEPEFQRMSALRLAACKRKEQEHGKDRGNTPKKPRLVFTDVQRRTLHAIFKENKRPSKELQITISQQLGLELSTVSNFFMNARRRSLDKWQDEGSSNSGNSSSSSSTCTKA
Experimental: ATG_CIS is a cell-based, multiplexed-readout assay that uses HepG2, a human liver cell line, with measurements taken at 24 hours after chemical dosing in a 24-well plate.ATG_HNF6_CIS is one of 52 assay component(s) measured or calculated from the ATG_CIS assay. It is designed to make measurements of mRNA induction, a form of inducible reporter, as detected with fluorescence intensity signals by Reverse transcription polymerase chain reaction (RT-PCR) and Capillary electrophoresis technology.Data from the assay component ATG_HNF6_CIS was analyzed into 1 assay endpoint. This assay endpoint, ATG_HNF6_CIS, was analyzed with bidirectional fitting relative to DMSO as the negative control and baseline of activity. Using a type of inducible reporter, measures of mRNA for gain or loss-of-signal activity can be used to understand the reporter gene at the transcription factor-level as they relate to the gene ONECUT1. Furthermore, this assay endpoint can be referred to as a primary readout, because this assay has produced multiple assay endpoints where this one serves a reporter gene function. To generalize the intended target to other relatable targets, this assay endpoint is annotated to the dna binding intended target family, where the subfamily is homeobox protein.
Human liver HepG2 cells are transiently transfected with multiple reporter transcription units (MRTUs) in 6-well plates using FuGene 6 reagent (Roche; 3 ml FuGene/1 mg DNA). The MRTU constructs are regulated by a cis-regulating element (promoter). […] A major difference between the CIS and TRANS system is that in CIS activities of endogenous TFs are measured, whereas the TRANS assay evaluates changes in activities of exogenous, chimeric NR-Gal4 proteins. […] At the end of 24 hour incubation, total RNA was isolated using TriZol reagent (Invitrogen). The isolated RNA is then reverse-transcribed using oligo(dT) primer and Mo-MLV reverse transcriptase (Invitrogen) with DNAse I (Ambion) treatment for 30 min. The one-tenth of the produced cDNA was amplified by PCR using Taq DNA polymerase (Invitrogen) and two reporter sequence-specific primers. The PCR products were fluorescently labeled by primer extension with 6-arboxyfluorescein (6-FAM) 5'-labeled reporter sequence-specific primer (2 min at 95 C, 20 s at 68 C and 10 min at 72 C) and these products were digested with 5U of HpaI (New England Biolabs) for 2h at 37 C. The fragments were purified using Qiaquick PCR columns (Qiagen), analyzed on an ABI 3130xL genetic analyzer (Applied Biosystems) with peak positions identified by using a set of X-rhodamine (ROX)-labeled MapMarker1000 molecular weight standards (BioVentures). The raw capillary electrophoresis data was processed using Attagraph software (Attagene).

SMILES | outcome | AC50
ClCCCCCCCl | inactive | –
CCCCOP(=O)(O)OCCCC | inactive | –
Cc1ccccc1CCl | inactive | –
CC(C)C#N | inactive | –
CC(C)(C)C(O)C(Oc1ccc(-c2ccccc2)cc1)n1cncn1 (stereo not given) | inactive | –
CN(C)CCC#N | inactive | –
SCc1ccco1 | inactive | –
Clc1ccc(-c2ccccc2)cc1 | inactive | –
CCCCOC(=O)CCC(=O)OCCCC | inactive | –
CC1OC(C)OC(C)O1 (stereo not given) | inactive | –
C[N+](=O)[O-] | inactive | –
Nc1cc(Cl)cc(Cl)c1 | inactive | –
CC(=O)C=Cc1ccccc1 | – | 179 µM (active)
[CH3][Sn]([CH3])([Cl])[Cl] | inactive | –
COC(=O)COc1ccc(Cl)cc1Cl | inactive | –
C#CC1(O)CCCCC1 | inactive | –
Cc1ccc(N(SC(F)(Cl)Cl)S(=O)(=O)N(C)C)cc1 | inactive | –
CCC(C)c1cc([N+](=O)[O-])cc([N+](=O)[O-])c1OC(=O)C=C(C)C (stereo not given) | inactive | –
Nc1ccc(Cl)c(Cl)c1 | inactive | –
O=C(NC(=O)c1c(F)cccc1F)Nc1ccc(Oc2ccc(C(F)(F)F)cc2Cl)cc1F | inactive | –

SMILES | outcome | AC50
O=P1(NCCCl)OCCCN1CCCl (stereo not given) | inactive | –
C=CC(=O)OCCO | inactive | –
O=[N+]([O-])c1ccc(Cl)cc1 | inactive | –
c1cc(OCC2CO2)ccc1Cc1ccc(OCC2CO2)cc1 (stereo not given) | – | 45.8 µM (active)
Nc1ccccc1C(=O)Oc1ccc2ccccc2c1 | inactive | –
C=CCN(CC=C)C(=O)C(Cl)Cl | inactive | –
CCCCCCCCCCCCCCCC[N+](C)(C)C | – | 100 µM (active)
CCc1cc(C)cc(CC)c1-c1c(OC(=O)C(C)(C)C)n2n(c1=O)CCOCC2 | inactive | –
ClCC(Cl)Cl | inactive | –
C[C@]12CC[C@H]3[C@@H](CC[C@@]45O[C@@H]4C(O)=C(C#N)C[C@]35C)[C@@H]1CC[C@@H]2O | inactive | –
CC1(C)C(=O)NC(=O)NC1=O | inactive | –
Nc1ccccc1 | inactive | –
COc1ncc(F)c2nc(S(=O)(=O)Nc3c(F)cccc3F)nn12 | inactive | –
C=CC(=O)OCCCCOC(=O)C=C | inactive | –
Nc1ccccc1C(=O)OCCc1ccccc1 | inactive | –
O=S(=O)(c1ccccc1)c1ccccc1 | inactive | –
COCC(=O)N(c1c(C)cccc1C)N1CCOC1=O | inactive | –
CCCCCCCCCCCC#N | inactive | –
CC(C)COP(=O)(OCC(C)C)OCC(C)C | inactive | –
CCOP(=O)(OCC)Oc1ccc([N+](=O)[O-])cc1 | inactive | –
